Measured values as given in PubChem BioAssay (Tox21).
Records with an inconclusive call do not appear. A number with no mark means an inactive call. Activity calls are given as the source filed them. Calls follow the shape of the dose curve; as a rule, active = well fitted inhibition curve with a large enough effect in the signal ratio in the repeat runs (not every such curve was filed as active); inconclusive = weak or mixed curves, or effect the other way; inactive = no such curve, though single readings can be large or run the other way; the % refers to the signal ratio.

The compounds below were run against Peroxisome proliferator-activated receptor delta (Homo sapiens) (UniProt Q03181) (assay: qHTS assay to identify small molecule antagonists of the peroxisome proliferator-activated receptor delta (PPARd) signaling pathway (AID 743215;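 also: cells stimulated with agonist L165041 at 300 nM final during compound exposure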)). Conditions: HEK293H PPARd-UAS-bla, beta-lactamase FRET ratio, antagonist, 17 h; series mostly up to 62 µM; ratio activity, negative = inhibition: at the top concentration.
Source text: U.S. Tox21 Program National Center for Advancing Translational Sciences [NCATS] NIH Chemical Genomics Center [NCGC] U.S. Environmental Protection Agency [EPA] National Institutes of Environmental Health Sciences [NIEHS] National Toxicology Program [NTP] U.S. Food and Drug Administration [FDA] Tox21 Assay Overview: The peroxisome proliferator-activated receptors (PPARs) are lipid-activated transcription factors of the nuclear receptor superfamily with three distinct subtypes namely PPAR alpha, PPAR delta (PPARd) and PPAR gamma. All these subtypes heterodimerizes with Retinoid X receptor (RXR) and have different physiological functions. […] To identify the compounds that inhibit PPAR-delta signaling, GeneBLAzer PPAR delta UAS-bla HEK293H cell line (Invitrogen, Carlsbad, CA, USA) containing a beta-lactamase reporter gene under the control of an Upstream Activator Sequence (UAS) was used to screen the Tox21 compound library.
Tox21 Assay Protocol Summary: PPARd-bla cells were dispensed at 3000 cells/5uL/well in 1536-well black wall/clear bottom plates using a Multidrop Combi (Thermo Fisher Scientific, Waltham, MA) dispenser. After the assay plates were incubated at 37 C and 5% CO2 for 5 h, 23 nL of compounds dissolved in DMSO, positive controls or DMSO only was transferred to the assay plate by a Pintool station (Kalypsys, San Diego, CA), followed by addition of 1ul L165041 (300 nM, final concentration in the wells). The assay plates were incubated at 37 C for 17 h, and then 1 uL of LiveBLAzerTM B/G FRET substrate was added using a Bioraptr Flying Reagent Dispenser (FRD) workstation (Beckman Coulter, Indianapolis, IN, USA). The assay plates were incubated at room temperature for 2 h and fluorescence intensity was measured by an Envision plate reader (PerkinElmer, Shelton, CT).
% is scaled to controls: 0 for no effect and ±100 for the full control effect; potency is read from the fitted curve at half-maximal effect.

Sequence of Peroxisome proliferator-activated receptor delta (Homo sapiens) (Q03181 whole entry, looked up): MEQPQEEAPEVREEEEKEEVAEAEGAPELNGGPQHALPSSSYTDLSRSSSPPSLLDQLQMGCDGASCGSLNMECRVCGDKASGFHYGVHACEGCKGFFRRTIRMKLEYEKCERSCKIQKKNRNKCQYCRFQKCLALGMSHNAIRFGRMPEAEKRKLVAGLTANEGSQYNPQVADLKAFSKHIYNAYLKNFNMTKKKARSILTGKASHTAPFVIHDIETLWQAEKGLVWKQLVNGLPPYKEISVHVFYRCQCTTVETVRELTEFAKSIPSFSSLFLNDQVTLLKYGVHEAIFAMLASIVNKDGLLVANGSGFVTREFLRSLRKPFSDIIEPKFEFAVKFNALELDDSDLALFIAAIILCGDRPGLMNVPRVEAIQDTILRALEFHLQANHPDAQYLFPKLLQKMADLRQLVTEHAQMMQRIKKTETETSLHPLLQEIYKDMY

| Structure (SMILES) | ratio activity, negative = inhibition | Potency |
| --- | --- | --- |
| Cc1cc2c3c(c1)C(c1ccccc1)=N[C@@H](NC(=O)c1ccncc1)C(=O)N3CC2 | -7.76% |  |
| CCCCCCCCCCCCCCn1cc[n+](C)c1 | -12.9% |  |
| O.O.O.O=C([O-])[C@H]([O-])[C@@H]([O-])C(=O)[O-].O=C([O-])[C@H]([O-])[C@@H]([O-])C(=O)[O-].[K+].[K+].[Sb+3].[Sb+3] |  | 12.4 µM (active) |
| CCC[CH2][Sn]([CH2]CCC)([CH2]CCC)[CH2]CCC |  | 15.5 µM (active) |
| O=C(N[C@H]1N=C(c2ccccc2F)c2cccc3c2N(CC3)C1=O)c1cc2ccccc2[nH]1 | -11.5% |  |
| CSSC | -3.94% [at 80.4 µM] |  |
| CC1(C)C(C=C(Cl)Cl)C1C(=O)OC(C#N)c1ccc(F)c(Oc2ccccc2)c1 (stereo not given) | 7.75% |  |
| BrCC(Br)(Br)Br | -23.1% [at 80.4 µM] |  |
| CCNc1nc(NC(C)C(C)C)nc(SC)n1 (stereo not given) | -0.265% |  |
| Nc1ccccc1-c1ccccc1 | -4.8% |  |
| CCN1CCC2(CC1)COc1cc3c(cc12)N(C(=O)c1ccc(-c2ccc(-c4nnc(C)o4)cc2C)cc1)CC3 |  | 18 µM (active) |
| CCC1(CC)C(=O)N=C(O)NC1=O | -12.1% |  |
| ClC1=C(Cl)[C@]2(Cl)[C@H]3[C@H]([C@@H]4C=C[C@H]3C4)[C@@]1(Cl)C2(Cl)Cl |  | inactive |
| Cc1cccc(Cc2cnc[nH]2)c1C | -5.15% |  |
| Oc1cccc(Cl)c1Cl | 7.52% [at 80.4 µM] |  |
| CCOC(=O)Cc1ccccc1 | 3.36% |  |
| COc1c2c(cc3c1OCO3)CCN(C)C2 | -3.54% |  |
| CCOP(=S)(OCC)Oc1cc(C)nc(N(CC)CC)n1 | -7.39% |  |
| CSC(C)(C)/C=N/O | -0.0437% |  |
| N#CSCc1ccccc1 | -26.2% [at 80.4 µM] |  |

| Structure (SMILES) | ratio activity, negative = inhibition | Potency |
| --- | --- | --- |
| Fc1ccc(C(OCCN2CCN(CCCc3ccccc3)CC2)c2ccc(F)cc2)cc1 |  | 29.8 µM (active) |
| O=S1(=O)OCC2C(CO1)C1(Cl)C(Cl)=C(Cl)C2(Cl)C1(Cl)Cl (stereo not given) | 2.64% |  |
| C=CCOC(=O)c1ccccc1N | -0.694% [at 80.4 µM] |  |
| CCC(C)c1cccc(C(C)CC)c1O (stereo not given) | 14.6% |  |
| CC(C)=CC1C(C(=O)OC(C#N)c2cccc(Oc3ccccc3)c2)C1(C)C (stereo not given) | -22.6% |  |
| COC(=O)c1ccccc1S(=O)(=O)NC(=O)Nc1nc(C)nc(OC)n1 | 10.5% |  |
| CCNS(=O)(=O)C(F)(F)C(F)(F)C(F)(F)C(F)(F)C(F)(F)C(F)(F)C(F)(F)C(F)(F)F | -12.2% |  |
| COc1ccc2c(c1OC)C(=O)O[C@@H]2[C@H]1c2cc3c(cc2CCN1C)OCO3 | 2.25% |  |
| CC(Cc1ccc2c(c1)OCO2)NO (stereo not given) | 0.505% [at 80.4 µM] |  |
| O=C(NC(=O)c1ccccc1Cl)Nc1ccc(OC(F)(F)F)cc1 | 12% |  |
| O=Cc1ccccc1 | 8.65% [at 80.4 µM] |  |
| Clc1ccc(C(c2ccc(Cl)cc2)C(Cl)Cl)cc1 | 0.984% |  |
| CN1C2CCC(C)(C)C1CC(OC(=O)C(O)(c1cccs1)c1cccs1)C2 (stereo not given) | 4.88% |  |
| N#Cc1ccc(N(CC(N)=O)CC(F)(F)F)cc1C(F)(F)F | 4.58% |  |
| O=S(=O)(O)F | 11.8% [at 80.4 µM] |  |
| C#CCO | 6.18% |  |
| ClC(Cl)C(Cl)(Cl)Cl | -5.4% |  |
| CC1CN1 (stereo not given) | -11.2% |  |
| CCCCCON=O | -4.23% [at 80.4 µM] |  |
| CCOP(=O)(OCC)Oc1nc(Cl)c(Cl)cc1Cl |  | 12.2 µM (active) |
